Active and inactive are the calls of the source. A call without a number means that no potency is given here. The call rests on the fitted dose curve; in most records, active means well fitted curve in the direction sought with a large enough effect in the repeat runs; inconclusive means weak or mixed curves; inactive means flat fitted curve, though single readings scatter.
test: qHTS assay to test for compound auto fluorescence at 460 nm (blue) in HepG2 cell free culture (AID 720685); settings: Cell-free culture medium, blue autofluorescence 405/460 nm; series mostly up to 91.3 µM
Method in brief: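 Compound (23 nL) or DMSO pinned into cell-free MEM with 10% FBS; blue fluorescence read at 405/460 nm excitation/emission, expressed as auto-fluorescence equivalency to triamterene.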

| Structure (SMILES) | Potency | fluorescence, % of fluorescent control |
| --- | --- | --- |
| CC(=O)NC(Cc1ccccc1)C(=O)O (stereo not drawn) | inactive |  |
| CC(C)(O)Cc1ccccc1 | inactive |  |
| Cc1ccccc1Br | inactive |  |
| CC12CCC(CC1=O)C2(C)C (stereo not drawn) | inactive |  |
| C=C(C)C1CC=C(C)C(O)C1 (stereo not drawn) | inactive |  |
| CC1CCN(CCCC(=O)c2ccc(F)cc2)CC1 | inactive |  |
| C1CCCCCCCCCCC1 |  | -0.102% [at 18.6 µM] (inactive) |
| COC(=O)[C@H]1[C@H]2C[C@@H]3c4[nH]c5cc(OC)ccc5c4CCN3C[C@H]2C[C@@H](OC(=O)COc2ccc(OC)cc2)[C@@H]1OC | inactive |  |
| CC1=CC(=O)CCC1 | inactive |  |
| CCOC(=O)[C@H](CCc1ccccc1)N[C@@H](C)C(=O)N1CCC[C@H]1C(=O)O | inactive |  |
| CCCCCC[C@@H](CCC)C(=O)O | inactive |  |
| CCCCC1CCCCC(=O)O1 (stereo not drawn) | inactive |  |
| CC1=CCC2C(C1)C2(C)C (stereo not drawn) | inactive |  |

test: qHTS assay to test for compound auto fluorescence at 535 nm (green) in HepG2 cell free culture (AID 720686); settings: Cell-free medium, green autofluorescence 485/535 nm; series mostly up to 91.3 µM

| Structure (SMILES) | outcome | fluorescence, % of fluorescein control |
| --- | --- | --- |
| CC(=O)OC(C)(C)C | inactive |  |
| CC(C)(O)c1ccccc1 | inactive |  |
| OCC(CO)(CO)COCC(CO)(CO)CO | inactive |  |
| C[C@H](O)C(=O)Nc1c(I)c(C(=O)NC(CO)CO)c(I)c(C(=O)NC(CO)CO)c1I |  | -0.0219% [at 18.6 µM] (inactive) |
| CSc1ccc(C=O)cc1 | inactive |  |
| NCC[C@H](O)C(=O)N[C@@H]1C[C@H](N)[C@@H](O[C@H]2O[C@H](CN)[C@@H](O)[C@H](O)[C@H]2O)[C@H](O)[C@H]1O[C@H]1O[C@H](CO)[C@@H](O)[C@H](N)[C@H]1O | inactive |  |
| CCN1CCN(c2cc3c(cc2F)c(=O)c(C(=O)O)cn3C2CC2)CC1 | inactive |  |
| CCCCCCCCCCCCCCC | inactive |  |
| C/C=C1\C(=O)C[C@H]2[C@@H]3CCC4=CC(=O)CC[C@]4(C)[C@H]3CC[C@]12C | inactive |  |
| c1cc(CN2CCCCC2)cc(OCCCNc2nc3ccccc3s2)c1 | inactive |  |
| CC(C)(C)N(CCO)CCO | inactive |  |
| COc1cc(C)cc(O)c1 | inactive |  |
| COc1ccc(NC(C)=O)cc1 | inactive |  |
| CC(=O)c1ccc(C)cc1 | inactive |  |
| COC(C(=O)O)c1ccccc1 (stereo not drawn) | inactive |  |
| COc1ccc(COC=O)cc1 | inactive |  |
| CCCCC=O | inactive |  |
| C#CC(O)CCCCC (stereo not drawn) | inactive |  |

| Structure (SMILES) | outcome | fluorescence, % of fluorescein control |
| --- | --- | --- |
| COc1cc(CCC(C)=O)ccc1O | inactive |  |
| NC(N)=NS(=O)(=O)c1ccc(N)cc1 |  | -0.0207% [at 18.6 µM] (inactive) |
| NC(=O)c1ncn([C@@H]2O[C@H](CO)[C@@H](O)[C@H]2O)c1O | inactive |  |
| NC(=S)Nc1cccc2ccccc12 |  | 0.006% [at 3.72 µM] (inactive) |
| CC(=O)NC(Cc1ccccc1)C(=O)O (stereo not drawn) | inactive |  |
| CC(C)(O)Cc1ccccc1 | inactive |  |
| Cc1ccccc1Br | inactive |  |
| CC12CCC(CC1=O)C2(C)C (stereo not drawn) | inactive |  |
| C=C(C)C1CC=C(C)C(O)C1 (stereo not drawn) | inactive |  |
| CC1CCN(CCCC(=O)c2ccc(F)cc2)CC1 | inactive |  |
| C1CCCCCCCCCCC1 |  | -0.0289% [at 18.6 µM] (inactive) |
| COC(=O)[C@H]1[C@H]2C[C@@H]3c4[nH]c5cc(OC)ccc5c4CCN3C[C@H]2C[C@@H](OC(=O)COc2ccc(OC)cc2)[C@@H]1OC | inactive |  |
| CC1=CC(=O)CCC1 | inactive |  |
| CCOC(=O)[C@H](CCc1ccccc1)N[C@@H](C)C(=O)N1CCC[C@H]1C(=O)O | inactive |  |
| CCCCCC[C@@H](CCC)C(=O)O | inactive |  |
| CCCCC1CCCCC(=O)O1 (stereo not drawn) | inactive |  |
| CC1=CCC2C(C1)C2(C)C (stereo not drawn) | inactive |  |

— PubChem BioAssay (Tox21)
